Assay results as given in PubChem BioAssay AID652016 (National Center for Advancing Translational Sciences (NCATS), 2013).
Records with an inconclusive call do not appear. Entries that show only a call come without a potency. The source made the active and inactive calls. Calls follow the shape of the dose curve; as a rule, active = well fitted inhibition curve with a large enough effect; inconclusive = small, poorly fitted or top-dose-only effect; inactive = flat fitted curve, though single readings scatter.

Molecular target: Luciferin 4-monooxygenase (Photinus pyralis) (UniProt P08659)
Test: qHTS Assay for Inhibitors of Firefly Luciferase from the GSK Published Protein Kinase Inhibitor Set
Outline: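 Purified P. pyralis luciferase, 10nM, with 10uM D-luciferin and 10uM ATP in 50mM Tris acetate pH 7.5, 10mM Mg acetate, 0.01% Tween-20, 0.05% BSA. Titration ~60uM to 300pM; luminescence read after about 5 min.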
Potency is read from the fitted curve at half-maximal effect.

Luciferin 4-monooxygenase (Photinus pyralis), sequence (P08659 whole entry, looked up): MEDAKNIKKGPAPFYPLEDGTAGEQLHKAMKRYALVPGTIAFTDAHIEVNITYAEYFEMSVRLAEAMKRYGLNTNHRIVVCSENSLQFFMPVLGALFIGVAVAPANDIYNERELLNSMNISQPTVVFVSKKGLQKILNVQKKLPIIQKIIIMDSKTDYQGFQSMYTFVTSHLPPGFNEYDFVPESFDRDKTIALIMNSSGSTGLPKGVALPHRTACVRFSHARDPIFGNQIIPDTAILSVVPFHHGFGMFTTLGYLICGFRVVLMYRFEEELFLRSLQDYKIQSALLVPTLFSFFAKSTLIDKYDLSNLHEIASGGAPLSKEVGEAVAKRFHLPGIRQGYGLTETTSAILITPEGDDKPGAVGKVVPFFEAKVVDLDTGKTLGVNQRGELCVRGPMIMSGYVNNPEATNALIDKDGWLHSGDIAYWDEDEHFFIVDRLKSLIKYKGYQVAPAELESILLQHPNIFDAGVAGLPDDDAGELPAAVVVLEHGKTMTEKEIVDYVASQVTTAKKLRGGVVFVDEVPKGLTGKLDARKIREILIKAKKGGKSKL

Structure (SMILES)	Potency
COc1ccc2cc(-c3c(-c4ccncc4)nc(-c4ccc(S(C)(=O)=O)cc4C)n3C)ccc2c1	inactive
COc1ccccc1Nc1ncc(-c2ccccc2)o1	1.03 µM (active)
CN(C)c1cc2c(Nc3ccc4c(cnn4Cc4ccccc4)c3)ncnc2cn1	inactive
Cc1cc(-c2ccccn2)cc(C)c1C=Cc1cncc(-c2nn[nH]n2)c1	inactive
CC1=C(C(=O)Nc2cc(Cl)c3[nH]ncc3c2)C(c2ccc(C(F)(F)F)cc2)CC(=O)N1 (centres undefined)	inactive
CNC(=O)c1cc(-c2ccc(F)cc2)cc(-c2ccc(S(=O)(=O)N3CCCC3)cc2)c1N	inactive
CCS(=O)(=O)c1ccc(OC)c(Nc2nccc(N(C)c3ccc4c(C)[nH]nc4c3)n2)c1	inactive
Nc1ncnc2occ(-c3ccc(NC(=O)Nc4cc(C(F)(F)F)cc(C(F)(F)F)c4)cc3)c12	inactive
c1ccc(Cc2nc3ccc(Nc4ncnc5ccccc45)cc3[nH]2)cc1	16.3 µM (active)
CCn1c(-c2nonc2N)nc2c(C#CC(C)(C)O)nc(OCCNC)cc21	inactive
Cc1ccc2[nH]c(O)c(N=Nc3ccc(S(N)(=O)=O)cc3)c2c1	inactive
CC(Oc1cc(-n2cnc3ccc(OCC4CCN(C)CC4)cc32)sc1C(N)=O)c1ccccc1Cl (centres undefined)	inactive
COc1cc2ncn(-c3cc(OCCc4ccccc4)c(C(N)=O)s3)c2cc1OC	inactive
COc1ccc(C2=C(N3CCc4ccccc43)C(=O)NC2=O)cc1	inactive
CN1CCC(C(=O)Nc2n[nH]c3nc(-c4ccc(O)cc4)c(Br)cc23)CC1	inactive
O=C(O)c1ccc(Oc2nccc(-c3c(-c4ccc(F)cc4)ncn3C3CCNCC3)n2)cc1	inactive
CCN(CC)S(=O)(=O)c1ccc(OC)c(Nc2ncc(-c3ccccc3)o2)c1	inactive

Structure (SMILES)	Potency
Fc1ccc(-c2ncn(C3CCNCC3)c2-c2ccnc(Oc3cccc(C(F)(F)F)c3)n2)cc1	inactive
O=C1Nc2ccc(C(=O)c3ccco3)cc2/C1=C/c1cc(Cl)c(O)c(Cl)c1	18.3 µM (active)
O=C1Nc2ccccc2C1=C1CCc2cc(O)ccc21	5.17 µM (active)
CCn1c(-c2nonc2N)nc2c(C#CC(C)(C)O)ncc(OC3CCNCC3)c21	inactive
COc1ccc2ncn(-c3cc(OC(C)c4ccccc4C(F)(F)F)c(C(N)=O)s3)c2c1 (centres undefined)	inactive
CC1=C(C(=O)Nc2ccc3n[nH]c(C)c3c2)C(c2ccc(C(F)(F)F)cc2)CC(=O)N1 (centres undefined)	inactive
NC(=O)c1sc(-n2cnc3cc(C(F)(F)F)ccc32)cc1OCc1ccccc1Br	inactive
Nc1nccc(-c2c(-c3ccc(F)cc3)ncn2C2CCNCC2)n1	inactive
COc1cc2ncnc(Nc3ccc(C)c(O)c3)c2cc1OC	inactive
Cc1ccc2c(-c3ccnc(Nc4ccccc4)n3)c(-c3ccc(F)cc3)nn2n1	inactive
CNC(=O)c1cccc(C#Cc2cncnc2Nc2ccc(OCc3cccc(F)c3)c(Cl)c2)c1	inactive
COc1cc(N2CCN(C(C)C)CC2)ccc1Nc1nc(Nc2cccc3ncccc23)c2cc[nH]c2n1	inactive
COc1cccc(COc2cc(-n3cnc4ccccc43)sc2C(N)=O)c1	inactive
COc1ccc(-c2nn3ncccc3c2-c2ccnc(Nc3ccc(F)c(F)c3)n2)cc1	inactive
CNC(=O)c1cncc(C=Cc2c(Cl)cccc2Cl)c1	16.3 µM (active)
NC(=O)c1ccc(-c2nc(-c3ccc4c(c3)OCO4)c(-c3ccccn3)[nH]2)cc1	inactive
CCN(CC)Cc1ccc(Nc2nccc(-c3cnn4ncccc34)n2)cc1	inactive
